Test results taken from PubChem BioAssay (Tox21).
Inconclusive results are not listed. Where a call stands in place of a potency, no number is given. A number with no mark means an inactive call. Activity calls are given as the source filed them. The call rests on the fitted dose curve; in most records, active means well fitted cell-killing curve with a large enough effect in the repeat runs; inconclusive means weak or mixed curves, or effect the other way; inactive means flat fitted curve, though single readings scatter.

assay: qHTS assay to identify small molecule antagonists of the constitutive androstane receptor (CAR) signaling pathway - cell viability counter screen (AID 1224837); conditions: HepG2-CYP2B6-hCAR viability, CellTiter-Fluor, 23 h, co-treated with 50 nM CITCO; series mostly up to 92.4 µM; further: nearly all actives have a fitted effect of over 45% in size
Source text: National Center for Advancing Translational Sciences [NCATS]
NIH Chemical Genomics Center [NCGC]
U.S. Environmental Protection Agency [EPA]
National Institutes of Environmental Health Sciences [NIEHS]
National Toxicology Program [NTP]
U.S. Food and Drug Administration [FDA]
The constitutive androstane receptor (CAR) is a nuclear receptor which regulates multiple drug metabolizing enzymes (DMEs) and transporters. Activating CAR will generally increase the transcription and subsequent translation of CYP2B6 and CYP3A4. These two DMEs represent about 50% of the drug metabolizing potential in the body. When CAR is deactivated, the metabolizing potential in the body will decrease, subsequently increasing the toxicity in the body or lowering the therapeutic potential of a pro-drug. Recently, there have also been studies performed indicating CARs role in energy metabolism and cancer therapy. Therefore, inhibiting CARs activity could have a potential effect on diabetes and cancer. Identifying environmental toxins and compounds which modulate CAR, through the use of the Tox21 10K compound collection, will be an important step in determining the toxicity and potential therapeutic effects these factors will have on the human body. To differentiate true CAR antagonists from cytotoxic substances, the assay is multiplexed with a cell viability assay.
Tox21 Assay Protocol Summary:
A double-stable (hCAR and CYP2B6-2.2kb) transfected cell line, derived from human hepatoma (HepG2) cells, was utilized for the duration of the quantitative high-throughput screens. The HepG2-CYP2B6-hCAR cells were dispensed at 2500 cells/4 uL/well in 1536-well white solid bottom plates using a Multidrop Combi. After the assay plates were incubated at 37 C/5% CO2 for 4 hrs, 23 nL of compounds at 15 concentrations (from 5-48 columns) or positive control (from 1 to 4 columns) were transferred to the assay plates using a Pintool station. One uL of CITCO (final concentration = 50 nM) was added, using a Flying Reagent Dispenser, inside each well. After a 23 hr incubation period at 37 C/5% CO2, 1 uL of CellTiter-Fluor reagent was added into each well of the assay plates using a Flying Reagent Dispenser. The fluorescence intensity in the plates was then measured using a ViewLux plate reader.
Potency means the concentration at half of the fitted maximal effect.

| SMILES | Potency | activity change, negative = cytotoxicity |
| --- | --- | --- |
| CCCCCCCCCCCC(=O)OCC(C)OC(=O)CCCCC(=O)O (stereo not given) | inactive |  |
| O=C(O)c1ccc2cc(C(=O)O)ccc2c1 | inactive |  |
| Cc1c(F)c(N2CCNC(C)C2)cc2c1c(=O)c(C(=O)O)cn2C1CC1 (stereo not given) | inactive |  |
| OC1CCC(C2CCCCC2)CC1 (stereo not given) | inactive |  |
| CC(C)(C)NSc1nc2ccccc2s1 | inactive |  |
| Oc1ccccc1O | inactive |  |
| Cc1cc(C(C#N)c2ccc(Cl)cc2)c(Cl)cc1NC(=O)c1cc(I)cc(I)c1O (stereo not given) | inactive |  |
| O=C(c1ccc(O)c(O)c1)c1ccc(O)cc1O | inactive |  |
| COc1cc2nc(N3CCN(C(=O)c4ccco4)CC3)nc(N)c2cc1OC |  | -2.45% [at 19 µM] |
| c1ccsc1 | inactive |  |
| COc1ccc(-c2coc3cc(O)ccc3c2=O)cc1 | inactive |  |
| Cc1cc(-n2nc3ccc(Cl)cc3n2)c(O)c(C(C)(C)C)c1 | inactive |  |
| Cl[Si](Cl)(c1ccccc1)c1ccccc1 | inactive |  |
| CC(C)OC(=O)C(O)(CC(=O)O)CC(=O)O | inactive |  |
| COC(=O)c1ccccc1C | inactive |  |
| CC(=O)Oc1cc2c(s1)CCN(C(C(=O)C1CC1)c1ccccc1F)C2 (stereo not given) | inactive |  |
| Cc1nc(-c2ccc(Cl)cc2)oc1COC(C)(C)C(=O)O | inactive |  |
| CC1(C)CCC[C@]2(C)[C@H]3CC(=O)O[C@]3(C)CC[C@@H]12 | inactive |  |
| CCN(CC)C(=O)c1cc(S(=O)(=O)Cc2ccccc2)c(N2CCC(c3ccccc3)CC2)cc1N(CC)CCN(C)C | 24.1 µM (active) |  |
| Cc1cccc(C)c1NC(=O)c1ccc(N)cc1 | inactive |  |

| SMILES | Potency | activity change, negative = cytotoxicity |
| --- | --- | --- |
| COc1ccc(NC(=O)CC(C)=O)cc1 | inactive |  |
| COC(C)=O | inactive |  |
| COc1cc(S(=O)(=O)O)c(C)cc1N=Nc1c(O)ccc2cc(S(=O)(=O)O)ccc12 | 27.3 µM (active) |  |
| Oc1cc(Cl)cc(Cl)c1Cl | inactive |  |
| O=C(O)CCN(C1(C(=O)NO)CCCC1)S(=O)(=O)c1ccc(Oc2ccc(F)cc2)cc1 | inactive |  |
| O=C1OC2(c3ccc(O)cc3Oc3cc(O)ccc32)c2ccc(N=C=S)cc21 | inactive |  |
| CCN1C(=O)c2ccccc2C1Nc1ccc(OCCN2CCCCC2)cc1 (stereo not given) | inactive |  |
| ClCCl | inactive |  |
| COc1ccc2c(c1)c(CC(=O)OC/C=C(\C)CC/C=C(\C)CCC=C(C)C)c(C)n2C(=O)c1ccc(Cl)cc1 | inactive |  |
| O=C(/C=C/c1ccccc1)OC/C=C/c1ccccc1 | inactive |  |
| COc1c(C)c2c(c(O)c1C/C=C(\C)CCC(=O)OCCN1CCOCC1)C(=O)OC2 | inactive |  |
| CCCCOC(=O)CC | inactive |  |
| Cc1cccc(C(=O)O)c1O | inactive |  |
| CCCCC(CC)CN1CN(CC(CC)CCCC)CC(C)(N)C1 (stereo not given) | inactive |  |
| CCC(=O)OC(=O)CC | inactive |  |
| Cc1ccc(C(=O)O)cc1 | inactive |  |
| COC1=C(OC)C(=O)C(CCCCCCCCCCO)=C(C)C1=O | inactive |  |
| Cc1cc(C(C)(C)C)cc(C)c1CC1=NCCN1 | inactive |  |
| S=c1nccc[nH]1 | inactive |  |
| C[C@H]1NCc2cc(-c3ccc4c(=O)c(C(=O)O)cn(C5CC5)c4c3OC(F)F)ccc21 |  | -0.799% [at 19 µM] |
